{"source": "PubChem BioAssay AID588475", "about": "(Sanford-Burnham Center for Chemical Genomics, 2011)", "note": "The whole screen tested about 350,000 compounds, of which about 2,100 (0.6%) were called active. For the sample, actives were picked, then their nearest neighbours and some compounds at random. Unmarked numbers belong to inactive results.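 Rule for the calls: active = inhibition of the ligand-induced calcium signal above about 50% at the single tested concentration (limit read from the data); inactive = the rest.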", "data": [{"experiment": "blockers of CRF-evoked CRF-R2/CRF-BP calcium response – cell-based, HEK293, calcium dye fluorescence, uHTS, primary screen (AID 588475)", "conditions": "CRF-induced calcium fluorescence, at 11.8 µM, active compounds read high", "values": [{"compound": "O=c1c2ccccc2nc(-c2ccc(Cl)cc2Cl)n1-c1ccncc1", "inhibition": "13.6%"}, {"compound": "CCCCCn1c(=O)c(C(=O)NCc2ccccc2)c(O)c2ccccc21", "inhibition": "3.02%"}, {"compound": "CCCCCn1c(=O)c(C(=O)Nc2c(C)n(C)n(-c3ccccc3)c2=O)c(O)c2ccccc21", "inhibition": "56.7% (active)"}, {"compound": "O=C(COc1ccc2ccccc2c1)N1CCN(Cc2ccncc2)CC1", "inhibition": "-1.35%"}, {"compound": "CCCCn1c(=O)c(C(=O)Nc2ccccc2Cl)c(O)c2ccccc21", "inhibition": "-17.9%"}]}]}
